The whole screen tested about 68,000 compounds, of which about 2,700 (4%) showed an effect of 50% or more. The sample as a whole holds a higher share of strong results than the screen did.
Test system: Plasmodium berghei
Experiment: Screen against P. berghei liver stage (PbLuc), transformed with Luciferase, at 2uM
Format: functional, HepG2
Conditions: tested at 2 uM

| Compound | INHIBITION [%] |
| --- | --- |
| CCC(O)Cn1nc(CCSC)nc1-c1ccc2[nH]ccc2c1 (centres undefined) | 20.45 |
| CN(C)c1ccc(CCNC(=O)NCc2ccc(N(C)C)nc2)cc1 | -18.67 |
| O=C(NCCCO)c1cc(-c2ccc3c(c2)CCO3)n[nH]1 | -56.16 |
| Clc1cccc(C2CCN(c3ncnc4c3CCNC4)C2)c1 (centres undefined) | 36.79 |
| O=C(O)c1ccccc1C1CCN(C2CCN(c3ccccc3)CC2)C1 (centres undefined) | 38.67 |
| CN1CCN(C2COC3(CCN(c4ccc(C#N)cc4)CC3)C2)CC1 (centres undefined) | 54.5 |
| COc1ccc(C(=O)N2CCOc3ccncc32)cc1 | -21.39 |
| O=C(O)c1c(-c2ccncc2)ncc2c1CCN(C1CCOC1)C2 (centres undefined) | -80.9 |
| CN1CCN(C(=O)NC2CCCC2)Cc2cccnc21 | 11.87 |
| CCCC(C)Sc1nnnn1C1CCOCC1 (centres undefined) | 61.27 |
| CCS(=O)(=O)NCC(Cc1cccc(F)c1)N1CCNC1=O (centres undefined) | -35.92 |
| CN1CC(=O)N(c2cnn(C)c2)CC12CCN(Cc1nccn1C)C2 (centres undefined) | 8.65 |
| Cc1nc(-c2ccncc2)ncc1C(C)NC(=O)Cn1ccccc1=O (centres undefined) | 10.02 |
| Cc1nn(-c2ccccc2)c2c1c(C(F)F)cc(=O)n2CC(=O)O | 13.39 |
| Cc1cc(CN(C)C(=O)NC(C)Cc2ccco2)no1 (centres undefined) | 45.62 |
| CCO[C@@H]1C[C@H]2CN(S(=O)(=O)c3cccs3)CCN2C1 | -49.68 |
| CS(=O)(=O)c1cnc(N2CCCC2)nc1C1CCN(C(=O)C2CC2)CC1 | -44.33 |
| CC1(C)CN(C(=O)Nc2cc(C(F)(F)F)c[nH]c2=O)CCO1 | 33.92 |
| OCC1(O)CCN(c2ncccc2C(F)(F)F)CC1 | 65.3 |
| COc1cc(NC(=O)c2ccccc2F)c(C(=O)N(C)C)cc1OC | 5.52 |
| CN(C)CCCNC(=O)c1cc(-c2ccc3c(c2)CCO3)n[nH]1 | -4.01 |
| CCN(CC)Cc1cc(C(=O)N2CCCC(O)(CO)C2)c(C)o1 (centres undefined) | 35.42 |

| Compound | INHIBITION [%] |
| --- | --- |
| Nc1ccc(C(=O)N2CCCC(C(=O)CCc3ccccc3)C2)cn1 (centres undefined) | -62.48 |
| COCC(Nc1ncnc2sc(C(=O)O)c(C)c12)c1ccnn1C (centres undefined) | -1.87 |
| CN(C)S(=O)(=O)N1CC[C@]2(C[C@H](OCc3ccccn3)CO2)C1 | -51.66 |
| Cc1nc(CN2C(=O)CC[C@@H]3[C@H]2CCN3C2CCOCC2)cs1 | -6.68 |
| Cc1nc(C)n(CC2CCCCN2Cc2cn3ccccc3n2)n1 (centres undefined) | -0.05 |
| CCn1cnnc1CNC(=O)N(C)Cc1ccc2c(c1)OCO2 | -19.35 |
| CCCC(=O)N1CCC2(CC1)OCCO2 | 38.51 |
| CCCn1nc(C(=O)N2CCCC2c2noc(C)n2)ccc1=O (centres undefined) | -17.18 |
| Cc1ccc(CCNC(=O)Cn2nc(C)n(Cc3ccccc3)c2=O)o1 | -9.48 |
| COc1ccccc1C(=O)N1CC(=O)N(Cc2ccco2)CC(O)C1 (centres undefined) | -8.2 |
| CCC(C)NC(=O)c1ccc(-c2ccco2)[nH]c1=O (centres undefined) | 31.51 |
| O=C(Cc1cnc(-c2c(Cl)cccc2Cl)s1)N1CCOCC1 | 56.75 |
| Cn1cccc(NC(=O)N2CCC(COCc3ccccc3)C2)c1=O (centres undefined) | -5.79 |
| COC(=O)CNC(=O)CSCc1nc(O)c2cc(C)sc2n1 | -2.99 |
| c1cc(-c2nnn3c2COC(CNCc2nccs2)C3)ccn1 (centres undefined) | 16.87 |
| CCN1CC(C(=O)N(C)Cc2ccon2)CC1=O (centres undefined) | -26.32 |
| Cc1nn(CC(=O)NCCc2ccncc2)c(=O)n1Cc1ccccc1 | 53.98 |
| CC(=O)NCC1CCC2(CCN(c3ncc(C)cn3)CC2)O1 (centres undefined) | 58.03 |
| N#Cc1c(-c2ccccc2)csc1N | 30.76 |
| Cc1ccc(Nc2nccc(C3CCCN(CC(=O)N(C)C)C3)n2)nc1 (centres undefined) | -28.81 |
| Cc1ccc(N2CC3(COCCN(Cc4ccccn4)C3)OCC2=O)s1 (centres undefined) | 40 |
| CC(=O)N(Cc1ncc(C)o1)C1CCN(Cc2ccncc2Cl)C1 (centres undefined) | 53.72 |

| Compound | INHIBITION [%] |
| --- | --- |
| Cc1cc(NCCc2nnc(N)s2)nc(-c2ccccc2)n1 | 7.02 |
| CCCc1nn(C2CCN(C(C)C)C2=O)c(=O)o1 (centres undefined) | -78.95 |
| O=C(NCCCn1nc2ccccn2c1=O)Nc1ccc(F)cc1F | 4.96 |
| OC(COCc1ccco1)CN1CCc2c(ncn2C2CC2)C1 (centres undefined) | 35.23 |
| CCC1CN(C(=O)c2cc(CN(C)CCc3ccccc3)on2)CCO1 (centres undefined) | -11.41 |
| CCN(CC)C(=O)C1CCC(=O)N(CCc2cccc(F)c2)C1 (centres undefined) | 17.48 |
| CCOc1cccc(C(C)NC(=O)N2CCC(C(N)=O)CC2)c1 (centres undefined) | -31.3 |
| O=C(CCc1ccc(O)cc1)N1CCC(Cc2ccc(CO)cc2)C1 (centres undefined) | 11.28 |
| Cc1ccc(C(=O)N2CCCCC2c2[nH]ncc2S(C)(=O)=O)cn1 (centres undefined) | 19.75 |
| c1ccc([C@@H]2CN(Cc3cccnc3)C[C@H]2c2cc[nH]n2)cc1 | 50.94 |
| Cc1cccc(CS(=O)(=O)c2nnc(N3CCOCC3)s2)c1 | 22.34 |
| COCC(=O)N1CC[C@H]2C[C@H](c3nc(C)no3)O[C@@H]2C1 | -1.81 |
| CCc1nc(C2CCCN(C(=O)c3ccc(OC)cc3)C2)no1 (centres undefined) | 48.43 |
| c1ccc2oc(CN3CCCC3c3noc(C4CC4)n3)nc2c1 (centres undefined) | 63.68 |
| Cc1ncc(CNCC(=O)NC2CCCCC2)n1-c1ccccc1 | 21.97 |
| CN1C(=O)CC(c2cnn(C)c2)C12CCN(C(=O)c1ccnnc1)CC2 (centres undefined) | -26.73 |
| N#CCSCCCN1CCC(C(=O)N2CCCCCC2)CC1 | -28.22 |
| CCN(C(=O)CCn1cccn1)C1CC1 | 72.05 |
| CNC(=O)C1(C)CN(c2nnc(C)c3ccccc23)CCO1 (centres undefined) | 31.39 |
| CCCN(CC(=O)NC)C(=O)c1ccc(-c2nc(C)cs2)cc1 | 46.98 |
| Cc1cc(N2CCCC(O)(CN(C)C)CC2)nc(-c2ccccc2)n1 (centres undefined) | 1.06 |
| CC(C)(C)C(=O)NCCCn1cncn1 | 32.55 |

| Compound | INHIBITION [%] |
| --- | --- |
| CCN(CC)c1ccc(C(=O)N2C[C@H]3CC[C@@H](C2)N(CCOC)C3)cc1 | -34.04 |
| O=C(CCCc1ncc(-c2ccccc2)o1)N1CCN(CCO)CC1 | 56.67 |
| CS(=O)(=O)NC1CC(=O)N(c2ccccc2Cl)C1 (centres undefined) | 34.28 |
| OC[C@H]1CN(Cc2c(Cl)cncc2Cl)C[C@H]1CN1CCCC1 | 72.91 |
| CCC(=O)N1CCCC(Cn2cc(-c3ccc(F)cc3)nn2)C1 (centres undefined) | -27.82 |
| Cc1nc(C2CCCN2CCCS(=O)(=O)N(C)C)no1 (centres undefined) | 9.36 |
| c1csc(CN2C[C@@H](n3cccn3)[C@H]3OCCC[C@H]32)c1 | 51.85 |
| Cc1ncc(CN(C)C(=O)Nc2cccc(CN3CCOC3=O)c2)s1 | 56.2 |
| CCCN(Cc1nccn1C)C(=O)C(CC)Nc1cccc(OC)c1 (centres undefined) | 16.82 |
| CCOCC(=O)Nc1cccc(Oc2ccccn2)c1 | 67.68 |
| N#Cc1ccc(C(=O)N2CC[C@H]3[C@H]2CCN3CC2CC2)cc1 | 5.14 |
| CCc1nc(C2CCCN2C(=O)CCn2cncn2)no1 (centres undefined) | 7.54 |
| CC(C)NC(=O)CN1CCC(c2cccc(F)c2)C1 (centres undefined) | 28.33 |
| Cc1ncc(CN(C)C(=O)Nc2cccc(N3CCOC3=O)c2)s1 | -127.85 |
| Cc1ccsc1C(=O)N(C)Cc1ccncc1 | -32.02 |
| c1cnc(N2CCC3(CC2)CC(NCC2CC2)c2ccccc23)nc1 (centres undefined) | 33.11 |
| COCC(=O)N1CCN(C(C)C(=O)NC(C)C)CC1 (centres undefined) | 61.91 |
| Cc1ccoc1C(=O)N1CCn2cc(CN3CCCC3)nc2C1 | 37.2 |
| CN(Cc1ccc2c(c1)OCO2)C(=O)C1CC(c2cccc(F)c2)=NO1 (centres undefined) | 53.68 |
| CNC(=O)C1CCN(C(=O)CCn2cccn2)CC1 | -84.03 |
| c1ccc(CCN2CCN(c3ccc4nncn4n3)CC2)cc1 | -2.47 |
| CN(C)C(=O)c1ccc2ccc(N3CCN(CC4CC4)CC3)n2c1 | 19.96 |

| Compound | INHIBITION [%] |
| --- | --- |
| CS(=O)(=O)NCC(Cc1cccc(F)c1)N1CCNC1=O (centres undefined) | 22.27 |
| CCOc1cc(CNC(=O)CNC(=O)CC2CCCCC2)ccn1 | 9.29 |
| Cc1cc(CN2CCN(c3ccc4nncn4n3)C(C)C2)no1 (centres undefined) | -54.33 |
| NC(=O)C(NC1CCN(CC2CCCCC2)CC1)c1ccc(F)cc1 (centres undefined) | 65.76 |
| COCc1cnc2n1CCN(C(=O)c1ccc3ccccc3n1)C2C (centres undefined) | 53.08 |
| CC1CCN(Cc2cnc(S(=O)(=O)CC3CC3)n2CC2CCCO2)CC1 (centres undefined) | -14.32 |
| CNC(=O)CC1CC2(CCN(c3ncccn3)CC2)c2ccccc21 (centres undefined) | 2.87 |
| CCS(=O)(=O)CCN1CCCC1c1noc(C)n1 (centres undefined) | 49.02 |
| COc1cccc(CNC(=O)N2CCCC(Cn3cc(CN)nn3)C2)c1 (centres undefined) | 76.82 |
| CS(=O)(=O)Cc1ccc(NC(=O)c2cccnc2)cc1F | -35.1 |
| CN(C)CC1(O)CCCN(c2nc(-c3ccccc3)no2)CC1 (centres undefined) | 76.6 |
| O=C(c1ccc(F)cc1)N1C[C@@H]2COC[C@]2(COc2cccnc2)C1 | -55.8 |
| Cc1ccc(CN(C(=O)NC2CCS(=O)(=O)C2)C2CC2)o1 (centres undefined) | 1.88 |
| CC(C)CN1C[C@@H]2C(=O)NC3(CCN(C(=O)c4cccnc4)CC3)[C@@H]2C1 | 14.47 |
| CN(C)CCn1c2c(ccc1=O)CCN(Cc1cnn(C)c1)CC2 | 19.16 |
| O[C@@H]1CC(CNCC2CCCC2)(COc2cccnc2)C[C@@H]1O (some centres undefined) | 42.64 |
| CCc1nc(CC(=O)NCC2(C(N)=O)CCOCC2)cs1 | 55.36 |
| Cc1nc(C)n(CC2CCCN(Cc3cccc(F)c3F)C2)n1 (centres undefined) | 2.18 |
| COc1cc(C(=O)N2CCC(c3n[nH]c(C4CC4)n3)CC2)ccc1C | 10.5 |
| Cn1c(CC2CCS(=O)(=O)C2)nnc1SCCOc1cccc(Cl)c1 (centres undefined) | 42.62 |
| CCCNC(=O)c1cn(C(C)(C)C)c2ncccc12 | 12.87 |

Reference: ChEMBL document CHEMBL4513216, “Probing the Open Global Health Chemical Diversity Library for Multistage-Active Starting Points for Next-Generation Antimalarials” (ACS Infect Dis, 2020)
